The source of these data is article PMC7862700, “An all-to-all approach to the identification of sequence-specific readers for epigenetic DNA modifications on cytosine”.

What all share (test): DAPPL (digital affinity profiling via proximity ligation, sequencing); 10 mM Tris-HCl pH 7.5, 50 mM NaCl, 1 mM DTT, 4% glycerol, room temperature, 30 min; GST-TFs on glutathione beads, 16-mer random dsDNA library, 0.1% formaldehyde crosslink after washing; high values mean tight binding
In test [1] the target is T1, FEV (Homo sapiens, UniProt Q99581 1-238).
T1 sequence: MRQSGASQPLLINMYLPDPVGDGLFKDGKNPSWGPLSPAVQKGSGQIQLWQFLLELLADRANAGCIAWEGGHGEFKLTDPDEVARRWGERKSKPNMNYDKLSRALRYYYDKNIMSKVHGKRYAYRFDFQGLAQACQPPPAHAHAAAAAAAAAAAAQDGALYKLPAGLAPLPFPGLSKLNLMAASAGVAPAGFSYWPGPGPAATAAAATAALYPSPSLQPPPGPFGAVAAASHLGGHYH
To be noted: protein: recombinant; tags: N-terminal GST; dsDNA, one strand shown. The essentials: (§1)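 Binding signal is given per hexamer as its read frequency for a factor divided by its frequency in the tag-only sample. GST-fused human transcription factors were expressed in yeast, captured on glutathione beads, barcoded with DNA and pooled with that sample, then incubated with 200 nmole of a 16-mer random double-stranded DNA library in Tris/NaCl/DTT/glycerol buffer for 30 min at room temperature. The pools were then washed, crosslinked, proximity-ligated, amplified by PCR and sequenced on an Illumina NextSeq500.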

Test [2] has as its target ETV5 (Homo sapiens, UniProt P41161 1-510). Particulars: protein: recombinant; tags: N-terminal GST; dsDNA, one strand shown. The method, boiled down:
as §1

Test [3] deals with HSF1 (Homo sapiens, UniProt Q00613 1-529). Particulars: protein: recombinant; tags: N-terminal GST; chain copies: 3; dsDNA, one strand shown. The essentials:
as §1

Test [4] addresses T2, SPIC (Homo sapiens, UniProt Q8N5J4 1-248).
T2 sequence: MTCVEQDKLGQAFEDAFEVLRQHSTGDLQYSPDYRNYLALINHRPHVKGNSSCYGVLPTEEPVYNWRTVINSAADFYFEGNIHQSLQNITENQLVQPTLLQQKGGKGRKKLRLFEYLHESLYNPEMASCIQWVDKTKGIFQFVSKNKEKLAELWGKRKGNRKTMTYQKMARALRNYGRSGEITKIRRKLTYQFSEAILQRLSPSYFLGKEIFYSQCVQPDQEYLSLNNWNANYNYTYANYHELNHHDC
To be noted: protein: recombinant; tags: N-terminal GST; dsDNA, one strand shown. The essentials:
as §1

Test [5] has as its target ELF4 (Homo sapiens, UniProt Q99607 1-663). Particulars: protein: recombinant; tags: N-terminal GST; dsDNA, one strand shown. The essentials: as §1
Test [6] deals with T3, ELK4 (Homo sapiens, UniProt P28324-2 1-405).
T3 sequence: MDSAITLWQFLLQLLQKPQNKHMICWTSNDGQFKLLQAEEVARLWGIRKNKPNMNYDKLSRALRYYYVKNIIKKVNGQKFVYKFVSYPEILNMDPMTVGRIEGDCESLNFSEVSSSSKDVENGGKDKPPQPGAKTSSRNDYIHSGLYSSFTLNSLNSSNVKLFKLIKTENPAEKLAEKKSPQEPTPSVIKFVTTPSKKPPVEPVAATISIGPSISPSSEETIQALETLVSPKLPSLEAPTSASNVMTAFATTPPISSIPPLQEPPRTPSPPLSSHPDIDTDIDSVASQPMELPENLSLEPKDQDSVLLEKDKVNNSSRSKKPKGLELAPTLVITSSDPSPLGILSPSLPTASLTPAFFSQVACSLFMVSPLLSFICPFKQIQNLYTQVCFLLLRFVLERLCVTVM
To be noted: protein: recombinant; tags: N-terminal GST; dsDNA, one strand shown. The essentials:
as §1

Test [7] concerns the target T4, ETV2 (Homo sapiens, UniProt O00321 1-342).
T4 sequence: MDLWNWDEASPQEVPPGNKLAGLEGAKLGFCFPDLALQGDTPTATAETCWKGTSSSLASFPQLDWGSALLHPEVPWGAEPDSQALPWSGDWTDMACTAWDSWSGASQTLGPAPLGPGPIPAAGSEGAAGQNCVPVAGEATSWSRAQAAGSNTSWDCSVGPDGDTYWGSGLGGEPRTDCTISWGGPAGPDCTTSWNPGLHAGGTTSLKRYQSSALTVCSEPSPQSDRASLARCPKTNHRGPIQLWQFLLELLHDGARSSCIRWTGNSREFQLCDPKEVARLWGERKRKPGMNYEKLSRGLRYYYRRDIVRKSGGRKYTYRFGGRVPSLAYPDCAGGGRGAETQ
To be noted: protein: recombinant; tags: N-terminal GST; dsDNA, one strand shown. The method, boiled down:
as §1

For test [8], the target named is T5, ELF3 (Homo sapiens, UniProt P78545 1-371).
T5 sequence: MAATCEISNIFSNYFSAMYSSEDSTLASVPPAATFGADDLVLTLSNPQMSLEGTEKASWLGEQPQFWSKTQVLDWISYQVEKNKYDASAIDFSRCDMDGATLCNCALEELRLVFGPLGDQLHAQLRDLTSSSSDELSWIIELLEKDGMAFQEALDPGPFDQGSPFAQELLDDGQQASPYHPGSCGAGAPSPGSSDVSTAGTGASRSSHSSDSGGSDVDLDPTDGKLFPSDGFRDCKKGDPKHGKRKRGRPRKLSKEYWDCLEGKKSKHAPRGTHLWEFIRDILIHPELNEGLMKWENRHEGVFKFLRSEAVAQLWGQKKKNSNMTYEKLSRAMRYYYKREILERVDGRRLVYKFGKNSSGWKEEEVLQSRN
Particulars: protein: recombinant; tags: N-terminal GST; dsDNA, one strand shown. The essentials: as §1

Test [9] has as its target CRX (Homo sapiens, UniProt O43186 1-299). To be noted: protein: recombinant; tags: N-terminal GST; dsDNA, one strand shown. The method, boiled down: as §1
Test [10] concerns the target ETV1 (Homo sapiens, UniProt P50549 1-477). To be noted: protein: recombinant; tags: N-terminal GST; dsDNA, one strand shown. The essentials: as §1
The target in test [11] is T6, ERF (Homo sapiens, UniProt P50548 1-548).
T6 sequence: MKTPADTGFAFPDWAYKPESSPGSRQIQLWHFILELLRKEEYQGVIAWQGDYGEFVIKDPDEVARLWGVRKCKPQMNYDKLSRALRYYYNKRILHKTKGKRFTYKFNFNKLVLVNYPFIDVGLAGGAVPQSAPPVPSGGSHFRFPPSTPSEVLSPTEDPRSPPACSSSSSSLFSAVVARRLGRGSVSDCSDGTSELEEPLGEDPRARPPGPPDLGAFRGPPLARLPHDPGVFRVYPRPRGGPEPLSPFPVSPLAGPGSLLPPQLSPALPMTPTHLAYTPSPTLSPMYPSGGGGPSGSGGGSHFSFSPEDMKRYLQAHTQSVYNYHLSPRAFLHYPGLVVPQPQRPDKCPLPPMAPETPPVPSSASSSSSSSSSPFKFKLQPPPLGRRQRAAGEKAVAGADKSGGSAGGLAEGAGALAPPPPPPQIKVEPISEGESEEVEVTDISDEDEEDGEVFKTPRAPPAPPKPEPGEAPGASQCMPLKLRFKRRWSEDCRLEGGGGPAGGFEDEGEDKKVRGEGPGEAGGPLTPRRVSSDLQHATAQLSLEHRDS
Particulars: protein: recombinant; tags: N-terminal GST; dsDNA, one strand shown. The method, boiled down:
as §1

Test [12] addresses T7, ETV3L (Homo sapiens, UniProt Q6ZN32 1-361).
T7 sequence: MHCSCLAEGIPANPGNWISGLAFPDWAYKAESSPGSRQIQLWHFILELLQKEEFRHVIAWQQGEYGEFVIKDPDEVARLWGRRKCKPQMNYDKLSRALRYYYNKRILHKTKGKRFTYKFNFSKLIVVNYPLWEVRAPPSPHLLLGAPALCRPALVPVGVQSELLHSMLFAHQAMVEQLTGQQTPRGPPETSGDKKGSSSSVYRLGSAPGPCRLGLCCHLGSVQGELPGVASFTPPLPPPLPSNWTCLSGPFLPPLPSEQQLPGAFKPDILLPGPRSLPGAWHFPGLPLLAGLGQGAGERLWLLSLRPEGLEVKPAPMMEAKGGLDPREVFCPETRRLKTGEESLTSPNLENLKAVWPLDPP
To be noted: protein: recombinant; tags: N-terminal GST; dsDNA, one strand shown. The method, boiled down: as §1

For test [13], the target named is T8, ETS2 (Homo sapiens, UniProt P15036 1-469).
T8 sequence: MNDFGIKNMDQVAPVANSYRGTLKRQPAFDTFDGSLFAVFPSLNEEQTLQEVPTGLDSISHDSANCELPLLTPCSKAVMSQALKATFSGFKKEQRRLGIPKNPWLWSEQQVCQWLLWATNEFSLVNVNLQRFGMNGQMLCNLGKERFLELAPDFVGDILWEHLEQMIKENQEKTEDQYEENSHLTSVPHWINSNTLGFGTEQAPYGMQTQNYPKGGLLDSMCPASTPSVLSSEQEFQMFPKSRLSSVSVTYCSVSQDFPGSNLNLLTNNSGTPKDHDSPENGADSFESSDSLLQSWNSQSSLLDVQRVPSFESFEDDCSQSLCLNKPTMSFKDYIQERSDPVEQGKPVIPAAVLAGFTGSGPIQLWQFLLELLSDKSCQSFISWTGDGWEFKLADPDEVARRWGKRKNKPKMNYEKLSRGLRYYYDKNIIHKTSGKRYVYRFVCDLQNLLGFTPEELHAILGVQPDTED
Particulars: protein: recombinant; tags: N-terminal GST; dsDNA, one strand shown. The essentials: as §1

In test [14] the target is T9, SPDEF (Homo sapiens, UniProt O95238 1-335).
T9 sequence: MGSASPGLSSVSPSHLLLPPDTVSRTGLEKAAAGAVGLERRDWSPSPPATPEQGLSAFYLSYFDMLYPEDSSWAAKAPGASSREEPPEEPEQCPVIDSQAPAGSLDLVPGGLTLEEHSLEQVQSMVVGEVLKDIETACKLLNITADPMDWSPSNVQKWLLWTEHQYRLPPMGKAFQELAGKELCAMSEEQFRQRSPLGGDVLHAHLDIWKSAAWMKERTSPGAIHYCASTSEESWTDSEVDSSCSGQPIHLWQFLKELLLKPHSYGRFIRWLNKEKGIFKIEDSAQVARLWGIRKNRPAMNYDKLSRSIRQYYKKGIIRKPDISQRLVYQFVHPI
Particulars: protein: recombinant; tags: N-terminal GST; dsDNA, one strand shown. The method, boiled down:
as §1

Test [15] addresses T10, ETV7 (Homo sapiens, UniProt Q9Y603 1-341).
T10 sequence: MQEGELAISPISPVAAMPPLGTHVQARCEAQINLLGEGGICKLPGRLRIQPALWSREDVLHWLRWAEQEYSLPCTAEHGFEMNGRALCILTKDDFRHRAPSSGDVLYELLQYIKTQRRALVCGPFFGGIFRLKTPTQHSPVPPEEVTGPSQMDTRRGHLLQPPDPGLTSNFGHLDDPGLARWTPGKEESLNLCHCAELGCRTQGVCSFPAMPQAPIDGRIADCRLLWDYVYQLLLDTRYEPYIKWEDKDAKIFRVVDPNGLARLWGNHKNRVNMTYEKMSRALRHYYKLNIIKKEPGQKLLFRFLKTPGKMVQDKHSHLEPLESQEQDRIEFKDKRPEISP
Particulars: protein: recombinant; tags: N-terminal GST; dsDNA, one strand shown. The essentials:
as §1

For test [16], the target named is T11, ELF5 (Homo sapiens, UniProt Q9UKW6-2 1-255).
T11 sequence: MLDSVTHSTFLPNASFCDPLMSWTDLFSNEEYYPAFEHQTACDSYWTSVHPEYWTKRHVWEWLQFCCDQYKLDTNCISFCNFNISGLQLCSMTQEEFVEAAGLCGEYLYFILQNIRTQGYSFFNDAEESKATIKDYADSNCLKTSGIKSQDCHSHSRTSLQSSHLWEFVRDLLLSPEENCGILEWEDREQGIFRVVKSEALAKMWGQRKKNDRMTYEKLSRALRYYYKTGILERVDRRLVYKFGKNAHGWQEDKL
Particulars: protein: recombinant; tags: N-terminal GST; dsDNA, one strand shown. The essentials: as §1

Test [17] has as its target T12, ETV3 (Homo sapiens, UniProt P41162-2 1-143).
T12 sequence: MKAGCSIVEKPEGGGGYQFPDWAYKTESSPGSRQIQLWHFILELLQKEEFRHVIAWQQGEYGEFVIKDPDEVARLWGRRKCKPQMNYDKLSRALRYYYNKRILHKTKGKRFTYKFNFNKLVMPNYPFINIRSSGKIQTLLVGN
To be noted: protein: recombinant; tags: N-terminal GST; dsDNA, one strand shown. The method, boiled down: as §1

The target in test [18] is ETV6 (Homo sapiens, UniProt P41212 1-452). To be noted: protein: recombinant; tags: N-terminal GST; dsDNA, one strand shown. The method, boiled down: as §1
Chain of ETV6 (P41212 whole entry): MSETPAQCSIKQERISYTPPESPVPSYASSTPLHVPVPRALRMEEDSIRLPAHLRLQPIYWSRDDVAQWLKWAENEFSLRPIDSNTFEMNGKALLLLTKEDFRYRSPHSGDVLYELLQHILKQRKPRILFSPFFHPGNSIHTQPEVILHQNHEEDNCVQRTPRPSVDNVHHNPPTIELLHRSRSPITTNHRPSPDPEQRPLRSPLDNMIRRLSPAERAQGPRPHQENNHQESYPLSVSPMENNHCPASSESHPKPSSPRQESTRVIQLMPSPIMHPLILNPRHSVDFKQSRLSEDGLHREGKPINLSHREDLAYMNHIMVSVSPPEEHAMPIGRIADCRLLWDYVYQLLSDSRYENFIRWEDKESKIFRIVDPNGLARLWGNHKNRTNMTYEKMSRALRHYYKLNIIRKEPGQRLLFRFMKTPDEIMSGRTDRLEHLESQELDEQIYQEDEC

Chain of CRX (O43186 whole entry): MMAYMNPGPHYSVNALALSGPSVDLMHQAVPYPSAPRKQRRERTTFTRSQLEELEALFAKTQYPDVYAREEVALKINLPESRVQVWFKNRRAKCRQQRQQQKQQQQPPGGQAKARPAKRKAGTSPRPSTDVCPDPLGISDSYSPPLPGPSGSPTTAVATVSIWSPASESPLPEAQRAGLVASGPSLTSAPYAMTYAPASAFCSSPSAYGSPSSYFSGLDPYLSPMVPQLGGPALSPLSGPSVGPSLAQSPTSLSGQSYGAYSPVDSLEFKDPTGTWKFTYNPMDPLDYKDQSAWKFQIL
Chain of HSF1 (Q00613 whole entry): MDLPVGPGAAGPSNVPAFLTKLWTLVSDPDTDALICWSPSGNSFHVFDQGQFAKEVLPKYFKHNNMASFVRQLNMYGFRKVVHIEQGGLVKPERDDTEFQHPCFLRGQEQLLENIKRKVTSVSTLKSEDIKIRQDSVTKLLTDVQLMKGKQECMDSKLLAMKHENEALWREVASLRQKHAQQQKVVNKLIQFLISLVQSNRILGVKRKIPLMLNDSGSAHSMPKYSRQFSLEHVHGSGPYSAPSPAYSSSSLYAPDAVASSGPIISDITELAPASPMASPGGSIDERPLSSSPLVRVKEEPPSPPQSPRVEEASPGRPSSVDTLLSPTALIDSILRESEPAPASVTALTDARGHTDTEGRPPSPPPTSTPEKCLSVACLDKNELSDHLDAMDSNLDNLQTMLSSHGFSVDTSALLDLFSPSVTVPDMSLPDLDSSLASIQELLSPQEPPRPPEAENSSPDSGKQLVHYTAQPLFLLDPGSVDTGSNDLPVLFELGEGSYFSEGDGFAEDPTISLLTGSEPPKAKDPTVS
Chain of ELF4 (Q99607 whole entry): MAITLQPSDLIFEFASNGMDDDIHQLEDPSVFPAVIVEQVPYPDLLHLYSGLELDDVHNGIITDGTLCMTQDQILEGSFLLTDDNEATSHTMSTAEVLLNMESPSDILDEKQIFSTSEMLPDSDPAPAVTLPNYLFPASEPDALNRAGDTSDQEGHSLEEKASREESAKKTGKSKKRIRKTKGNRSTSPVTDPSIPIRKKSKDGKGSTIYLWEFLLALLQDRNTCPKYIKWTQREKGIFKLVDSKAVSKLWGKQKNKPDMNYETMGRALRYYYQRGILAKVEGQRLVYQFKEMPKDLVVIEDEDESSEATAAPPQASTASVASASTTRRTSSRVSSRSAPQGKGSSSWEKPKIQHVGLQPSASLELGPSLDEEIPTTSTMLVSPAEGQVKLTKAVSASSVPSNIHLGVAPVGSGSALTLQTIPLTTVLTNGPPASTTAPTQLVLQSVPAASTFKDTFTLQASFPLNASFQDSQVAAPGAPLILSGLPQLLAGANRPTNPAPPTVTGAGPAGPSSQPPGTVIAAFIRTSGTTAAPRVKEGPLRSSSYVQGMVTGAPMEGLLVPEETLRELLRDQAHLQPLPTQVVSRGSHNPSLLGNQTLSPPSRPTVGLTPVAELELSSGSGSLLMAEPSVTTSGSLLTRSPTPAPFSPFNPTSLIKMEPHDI
Chain of ETV5 (P41161 whole entry): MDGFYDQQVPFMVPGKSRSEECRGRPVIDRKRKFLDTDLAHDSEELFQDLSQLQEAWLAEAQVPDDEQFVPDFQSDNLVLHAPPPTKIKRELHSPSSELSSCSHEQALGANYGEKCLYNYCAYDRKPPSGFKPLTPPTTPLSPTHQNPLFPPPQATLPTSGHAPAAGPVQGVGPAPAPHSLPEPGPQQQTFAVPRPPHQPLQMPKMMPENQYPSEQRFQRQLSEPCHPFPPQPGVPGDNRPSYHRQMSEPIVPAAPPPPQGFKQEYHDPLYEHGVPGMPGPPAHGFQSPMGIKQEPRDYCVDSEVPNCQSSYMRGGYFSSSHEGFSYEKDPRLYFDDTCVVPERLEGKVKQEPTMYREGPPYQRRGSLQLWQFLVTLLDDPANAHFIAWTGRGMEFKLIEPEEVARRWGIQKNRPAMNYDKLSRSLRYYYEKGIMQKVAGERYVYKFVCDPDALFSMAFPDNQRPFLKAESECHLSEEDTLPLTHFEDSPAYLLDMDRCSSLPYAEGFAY
Chain of ETV1 (P50549 whole entry): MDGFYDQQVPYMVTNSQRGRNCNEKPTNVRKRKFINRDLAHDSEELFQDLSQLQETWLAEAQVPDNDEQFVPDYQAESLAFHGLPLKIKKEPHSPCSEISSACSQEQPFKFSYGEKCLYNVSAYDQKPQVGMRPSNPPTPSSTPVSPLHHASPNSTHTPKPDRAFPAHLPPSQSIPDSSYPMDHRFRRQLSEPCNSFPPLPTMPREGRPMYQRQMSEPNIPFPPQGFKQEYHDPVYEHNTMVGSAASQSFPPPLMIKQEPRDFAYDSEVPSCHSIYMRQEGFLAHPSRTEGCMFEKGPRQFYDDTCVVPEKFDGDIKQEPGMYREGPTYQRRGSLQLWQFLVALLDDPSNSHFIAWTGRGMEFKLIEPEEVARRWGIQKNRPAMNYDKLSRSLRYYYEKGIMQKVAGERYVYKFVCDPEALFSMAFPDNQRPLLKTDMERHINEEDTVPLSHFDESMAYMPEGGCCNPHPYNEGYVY

In the case of CTTCCT, the binding signal in test [1] was 2.94 fold enrichment (6-mer frequency, TF over GST control); in test [2], 3.4 fold enrichment (6-mer frequency, TF over GST control); in test [3], 1.4 fold enrichment (6-mer frequency, TF over GST control); in [4], 3.47 fold enrichment (6-mer frequency, TF over GST control); in [5], 2.83 fold enrichment (6-mer frequency, TF over GST control); in test [6], 2.83 fold enrichment (6-mer frequency, TF over GST control). The binding signal in [7] is 3.38 fold enrichment (6-mer frequency, TF over GST control); in test [8] it was 2.95 fold enrichment (6-mer frequency, TF over GST control); in [9], 1.19 fold enrichment (6-mer frequency, TF over GST control); in test [10], 3.18 fold enrichment (6-mer frequency, TF over GST control); in test [11], 2.9 fold enrichment (6-mer frequency, TF over GST control); in test [12], 3.08 fold enrichment (6-mer frequency, TF over GST control). The binding signal in [13] is 3.37 fold enrichment (6-mer frequency, TF over GST control); in [14], 2.74 fold enrichment (6-mer frequency, TF over GST control); in test [15] it was 2.76 fold enrichment (6-mer frequency, TF over GST control); in test [16], 5.89 fold enrichment (6-mer frequency, TF over GST control); in [17], 3.61 fold enrichment (6-mer frequency, TF over GST control); in [18], 3.81 fold enrichment (6-mer frequency, TF over GST control).
